MITF inhib – blocks MITF activity; TRPM1 promoter luciferase, luminescence, 24 h; inhibition, % (concentration not given with the values); 37,000 tested, 0.28% active; in the data active means inhibition above about 85%;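 further: human melanocyte line stably carrying TRPM1 promoter luciferase reporter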
U2OS ROS induce – inducers of reactive oxygen species in cancer cells | U2OS ROS induction, H2DCF-DA fluorescence | ROS induction (% of piperlongumine), % at 10 µM | 46,000 tested, 2% active; in the data active means ROS induction above about 79%, passing the limit was not always enough
BJeLR viab HTS – compounds reducing viability of BJeLR cells; BJeLR fibroblasts viability, CellTiterGlo ATP luminescence, 48 h; HRASV12, hTERT and SV40 LT/ST transformed; viability loss activity score, % (no concentration beside the values); 30,000 tested, 0.64% active; AID 2275; in the data active means viability loss activity score above about 50%;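 further: higher score means fewer live cells and less ATP luminescence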
YB-1 expression – YB-1 expression inhibition; U2OS, qRT-PCR YB-1 vs CDIP delta delta Cp, 16 h; active compounds read high; zero = DMSO, each unit about twofold; delta delta Cp (YB-1 minus CDIP) (test concentration not listed); 30,000 tested, 0.37% active; AID 434959;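 active means delta delta Cp rounded down to an integer at or above 3, about 3 SD of DMSO wells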;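 further: higher means less YB-1 transcript or more CDIP transcript relative to DMSO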
Large screens that a line does not name were inactive. The list is not random: actives were taken first. Their share in the collection is about 2.5%.

Cc1cc(C(=O)Nc2cccc3c2O[C@@H](CN(C)Cc2ccc(-c4ccccc4)cc2)[C@H](C)CN([C@@H](C)CO)C3=O)n(C)n1	U2OS ROS induce inconclusive
O=C(Nc1ccccc1)c1ccc(CSc2nnc(-c3ccncc3)n2-c2ccccc2)cc1	U2OS ROS induce 109 (no result: BJeLR viab HTS, YB-1 expression)
CCN1C(=O)c2cccc3c(S(=O)(=O)NCCc4ccc(OC)c(OC)c4)ccc1c23	none (no result: MITF inhib, U2OS ROS induce, YB-1 expression)
Cc1ccc(-c2cc(C(F)F)n3ncc(C(=O)NCCCN4CCOCC4)c3n2)cc1	U2OS ROS induce 137.1 (no result: BJeLR viab HTS, YB-1 expression)
CN(Cc1ccccc1)C(=O)CSc1nc(NCc2ccc(Cl)cc2)c2ccccc2n1	none (no result: MITF inhib, YB-1 expression)
